12-hLO inh: inhibitors of human 12-lipoxygenase (ALOX12) | P18054 | purified 12-hLO, xylenol orange hydroperoxide absorbance | Potency, µM (doses to about 57.1 µM), actives largely listed as inhibitors | 0.12% of 150,000 active | AID 1452; active = well fitted inhibition curve with a large enough effect; inconclusive = small, poorly fitted or top-dose-only effect; note: nearly all actives have a fitted effect of over 55% in size
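Purified human 12hLO (150 nM), preincubated 15 min with compound, then 40 uM arachidonic acid for 30 min, room temperature, Hepes pH 7.0 with 0.01% Triton X-100. Hydroperoxide detected by ferrous iron/xylenol orange; 573/405 nm absorbance ratio gives reaction progress.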
PNC inhibitor: inhibitors of perinucleolar compartment assembly. PC3M PTB-GFP, PNC prevalence imaging, 16 h; stronger effect = lower value. activity change (PNC), negative = inhibition, % at 10 µM. 3.1% of 140,000 active. AID 2417;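 active = readout at or below -70, meaning at least 70% loss of cells showing the perinucleolar compartment, a nuclear body marking cancer cells; inconclusive = readout between -30 and a set limit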
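Compounds are pinned in duplicate onto adhered PC3M cells stably expressing GFP-tagged PTB and incubated 16 h at 37 C. Cells are then fixed, nuclei stained with Hoechst, and PNC-positive cells counted.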
HPGD inh: HPGD (human) dehydrogenase inhibition. 4.3% of 150,000 active. Potency, µM, most hits filed as inhibitors. purified HPGD, NADH fluorescence kinetic, PGE2 substrate
Target sequence (P15428 whole entry, looked up): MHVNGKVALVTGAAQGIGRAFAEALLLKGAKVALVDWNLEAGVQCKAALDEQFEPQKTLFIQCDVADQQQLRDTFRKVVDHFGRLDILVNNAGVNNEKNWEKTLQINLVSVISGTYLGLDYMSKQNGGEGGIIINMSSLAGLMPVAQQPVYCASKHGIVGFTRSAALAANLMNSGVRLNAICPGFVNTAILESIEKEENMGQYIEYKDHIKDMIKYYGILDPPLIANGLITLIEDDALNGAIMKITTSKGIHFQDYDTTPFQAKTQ
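20 nM HPGD preincubated 15 min at room temperature with compound in 50 mM Tris-HCl pH 8, 0.01% Tween 20. Started with 1 mM NAD+ and 30 uM prostaglandin E2; NADH fluorescence (360/450 nm) read 5 times over 30-s intervals, last minus first.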
ALDH1A1 block: ALDH1A1 (human) enzyme inhibition; P00352; Purified ALDH1A1, NADH fluorescence, propionaldehyde substrate; Potency, µM (doses to about 75.3 µM), actives largely listed as inhibitors; 7.3% of 220,000 active; AID 1030
Lamin A splicing: modulators of lamin A splicing; HeLa LMNA splicing GFP/RFP minigene ratio, 48 h; 0.01% of 200,000 active; Potency, µM (top dose mostly 46.1 µM), hits mostly inhibitors; active = well fitted inhibition curve with a large enough effect in the signal ratio, with a control signal flat, not every such curve was filed as active; inconclusive = small, poorly fitted or top-dose-only effect, or effect the other way, or a change in a side signal; the % refers to the signal ratio
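S3 HeLa stable clones carrying a lamin A-EGFP splicing minigene plus DsRed2 were seeded at 600 cells/well in Opti-MEM with 2% FBS, pin-dosed and incubated 48 h at 37°C. Acumen cytometry (488 nm) gave the GFP/RFP total-intensity ratio.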
Hits are given with their value; i = inactive; ? = inconclusive; nt = no result given. Compounds with a hit are over-represented: about 10% of the library has one in this group of screens. Unless noted, calls come from the whole dose curve; as a rule, active = well fitted inhibition curve with a large enough effect (not every such curve was filed as active); inconclusive = small, poorly fitted or top-dose-only effect, or another doubt; inactive = no such curve, though single readings can be large or run the other way.

SMILES	12-hLO inh	PNC inhibitor	HPGD inh	ALDH1A1 block	Lamin A splicing
CCC(CCC(C)C1CCC2C3CC=C4CC(OC(C)=O)CC[C@@]4(C)C3CC[C@@]12C)C(C)C (stereo partly drawn)	i	nt	i	i	i
O=C(Nc1ccc(NC(=S)NC(=O)c2cccs2)cc1)c1ccccc1	i	i	i	?	i
Cc1ccc(S(=O)(=O)Cn2nnnc2C(CC(C)C)N2CCN(C(=O)c3ccco3)CC2)cc1 (stereo not drawn)	i	-113	i	?	?
COc1ccc(CSc2nncn2C)cc1[N+](=O)[O-]	i	i	i	20µM	i
CCOC(=O)c1cnn(-c2nc(SC)nc3sc4c(c23)CCCC4)c1N	i	i	i	1.1µM	?
COc1ccc(NCc2nc3ccccc3n2CCOc2ccc(C)cc2)cc1	i	-113	i	i	?
O=C(NCc1cccc(F)c1)c1ccccc1NC(=O)c1nsc2ccccc12	nt	nt	nt	nt	i
O=C(NCc1ccc(F)cc1)c1cc2c(s1)CCCC2	i	?	i	?	i
Cc1cc(Oc2ccc(OCC(N)=O)nn2)nc(Cl)n1	nt	nt	nt	i	i
Cc1ccc(SCc2ccc(C(=O)N3CCCCC3)cc2)cc1	nt	nt	nt	4µM	i
CC(C)CCn1c(Oc2ccccc2F)nc2c1c(=O)n(C)c(=O)n2C	nt	nt	nt	nt	i
CCN(CC)S(=O)(=O)c1ccc(C)c(NC(=O)CSc2nc3ccccc3[nH]2)c1	i	-92.3	i	?	?
CCOC(=O)N1CCN(C(=O)CSc2nnc(C3COc4ccccc4O3)o2)CC1 (stereo not drawn)	i	i	i	31.6µM	i
Cc1ccc(C(=O)NCC(c2cccs2)S(=O)(=O)c2cccs2)cc1C (stereo not drawn)	nt	nt	nt	nt	i
COC(=O)c1sccc1N/N=C/c1cccc(OC)c1O	i	-116	i	i	i
CCCC1O[C@@H]2C[C@H]3[C@@H]4CCC5=CC(=O)C=C[C@]5(C)C4[C@@H](O)C[C@]3(C)[C@]2(C(=O)CO)O1 (stereo partly drawn)	nt	nt	i	i	?
Cc1ccc(S(=O)(=O)/N=C(\CCl)N2CCOCC2)cc1	i	i	i	28µM	?
O=C(NCC(c1cccs1)S(=O)(=O)c1cccs1)c1c(F)cccc1F (stereo not drawn)	nt	nt	nt	nt	i
O=C(Nc1nccs1)c1ccc(COc2ccc(F)cc2)o1	i	i	14.1µM	?	?
Cc1ccc(C)c(NC(=S)c2ccccn2)c1	i	i	28µM	?	?
N#CC1=C2SCN(Cc3ccccc3)CN2C(=O)CC1c1ccc2c(c1)OCO2 (stereo not drawn)	i	i	25µM	7.9µM	i
Cc1ccc(S(=O)(=O)c2cn(Cc3ccccc3)c3cc(N4CCCC4)c(F)cc3c2=O)cc1	nt	nt	nt	nt	i
COc1ccc(-c2c(C#N)c(SCC(=O)c3cc4ccccc4oc3=O)nc(C)c2C(=O)Nc2ccccc2)cc1	i	?	?	?	?
Cc1cnc(CNc2nc(-c3ccc(N(C)C)cc3)nc3ccccc23)cn1	i	nt	i	i	?
O=C(NCc1cccc(F)c1)C1=Cc2cc(Br)ccc2OC1	nt	nt	nt	nt	i
SMILES	12-hLO inh	PNC inhibitor	HPGD inh	ALDH1A1 block	Lamin A splicing
Cc1nn(C)c(C)c1/C=N/NC(=O)c1csc2ccccc12	i	?	i	22µM	i
COC(=O)C1C(c2ccc(OC)cc2)C(C(=O)OC)S(=O)(=O)C(CCN2CCCCC2)S1(=O)=O (stereo not drawn)	nt	nt	nt	i	i
Cc1ccccc1CSCC(Nc1ccc(C(=O)O)cc1[N+](=O)[O-])C(=O)O (stereo not drawn)	i	?	i	16µM	i
Cc1ccc(-n2c(O)c(C=Nc3ccccc3-c3n[nH]c(=S)[nH]c3=O)c3ccccc3c2=O)c(C)c1	nt	nt	nt	18µM	i
CC(C)[C@@H]1[C@H]2CC[C@H](C2)[C@H]1N	i	nt	i	i	nt
COc1cc(Sc2ccc(C)cc2)c(OC)cc1N	i	i	28µM	3.5µM	i
CCOC(=O)c1c(NC(=S)Nc2ccccc2)sc2c1CCN(CC)C2	i	i	?	?	i
CSCCC(=O)Nc1nc(-c2ccccn2)cs1	nt	nt	nt	28µM	nt
COCCn1nnnc1CN(CCc1ccc(OC)c(OC)c1)Cc1cc2ccc(C)cc2[nH]c1=O	i	i	i	11µM	i
